# In ChEMBL document CHEMBL4513216, “Probing the Open Global Health Chemical Diversity Library for Multistage-Active Starting Points for Next-Generation Antimalarials” (ACS Infect Dis, 2020):
# Among all 69,000 compounds or so, about 8,600 (12%) showed an effect of 50% or more. The entries come from a sample that favours strong results as a whole.
# Test system: Plasmodium berghei
# Test: Screen against P. berghei liver stage (PbLuc), transformed with Luciferase, at 10uM
# Type: functional, HepG2
# Conditions: tested at 10 uM
row,Compound,INHIBITION
1,O=C(CN1CCCC1Cn1cncn1)NCCC1=CCCCC1 (stereo not drawn),27.6%
2,CCCC(O)CN1CC(C)(C)CN(C(=O)CCc2ccccc2)CC1=O (stereo not drawn),20%
3,Cn1cnnc1SCC(=O)NC1CC(=O)N(CCc2ccccc2)C1 (stereo not drawn),-6.18%
4,Cc1nc(C)n(CC2CCCN2CC(=O)NCCc2ccsc2)n1 (stereo not drawn),91.3%
5,O=C(NC1CC1)c1ccc2ccc(N3CCN(CC4CC4)CC3)n2c1,34.9%
6,Cc1ccc(S(=O)(=O)N2CCOCC2C(N)=O)c(F)c1 (stereo not drawn),27.4%
7,Cc1nn(C)c(N2CCOCC2)c1CNCc1ccc(N(C)C)nc1,51.1%
8,Cc1csc(N2CCN(C(=O)C3(C#N)CCCCC3)CC2)n1,24.635%
9,CCOCC1CN(CCc2ccccc2)Cc2c1cnn2C (stereo not drawn),50%
10,COc1cc(N2C[C@H]3CCC[C@@H](CN4CCOCC4)[C@H]3C2)ncn1,73%
11,O=C(O)c1cn(CC2CCCN(c3nccc4occc34)C2)nn1 (stereo not drawn),-2.48%
12,Cc1nn(CC(=O)N(C)Cc2nncn2C(C)C)c(=O)c2ccccc12,-7.27%
13,Cc1cnc(N2CC[C@@H]3O[C@@H](COCC(=O)N(C)C)CC[C@@H]32)nc1,18.2%
14,COc1ccccc1CC1CCCN(C(=O)c2n[nH]c3c2CCC3)C1 (stereo not drawn),19%
15,O=c1[nH]c(-c2ccccn2)nc2c1CCN(S(=O)(=O)N1CCCC1)C2,7.92%
16,Cc1nn(C)c2c(NCCCn3cccn3)nc(C(C)C)nc12,62.3%
17,Cc1cccc(C(=O)N2C[C@@H](OCc3ccncc3)[C@@H]3OCCC[C@@H]32)n1,-69.9%
18,CC(C)(CN)NS(=O)(=O)c1cccc(F)c1F,19%
19,Cn1nc(C2CCCN(Cc3cccs3)C2)c2nccnc21 (stereo not drawn),-0.902%
20,COc1cc2cc(C)c(SCCN3CCCCC3)nc2cc1OC,51.7%
21,Cc1ccc(Nc2nccc(C3CCN(C(=O)CN)C3)n2)nc1 (stereo not drawn),58.1%
22,CN1C[C@@H](c2cccc(F)c2)[C@H]2[C@H]1CCCCCN2C(=O)C1CC1,12.2535%
23,CSc1ccccc1CN1CCCn2nc(CNC(=O)N(C)C)cc2C1,-19.4%
24,CCS(=O)(=O)N1CCc2onc(COc3ccccn3)c2C1,3.88%
25,CCOCCN1CCN(CCOC)CC1C (stereo not drawn),11.4%
26,CN(C)CCO[C@@H]1CC[C@H]2[C@H]1OCCN2C(=O)c1ccncc1,29.3%
27,CCn1cc(NC(=O)NCCN2CCCCCC2=O)cn1,7.24%

row,Compound,INHIBITION
1,Cc1cnn(CC2CCCN2C(=O)CN(C)C2CC2)c1 (stereo not drawn),29.7%
2,CS(=O)(=O)N1CCC2(CC1)COC(COc1cccnc1)C2 (stereo not drawn),-52.3%
3,CCn1cc(-n2cc3nc(N4CCC(C)CC4)[nH]cc-3c2=O)cn1,-85.9%
4,CC(=O)N1[C@@H](C(=O)NCC2CC2)C[C@@H]2CN(Cc3nccs3)C[C@@H]21,39.5%
5,Nc1nccc(C2CCN(c3cnccn3)C2)n1 (stereo not drawn),30.5%
6,Fc1ccc(CN2CCCC3(CCN(Cc4ncc[nH]4)C3)C2)cc1F (stereo not drawn),26%
7,Cc1cc(C)nc(NCCC(=O)NCCn2ccc3ccccc32)n1,41.5%
8,CCc1nnc(CN2CC(n3cccn3)C2)o1,-110%
9,CC(C)c1ncc2c(n1)CN(Cc1nc(-c3ccccn3)no1)CC2,28.8%
10,CCNC(=O)C1(Cc2cc(-c3ccccc3)no2)CCCN(C)C1 (stereo not drawn),10.9%
11,CN(C)C(=O)CN1C[C@H]2CC[C@@H](C1)N(C(=O)CCn1cncn1)C2,56.8%
12,Cc1ncc2c(n1)CN(CCCOc1ccc(C#N)cc1)CC2,19.2%
13,COCCN1CC[C@@H](O)[C@@H]1Cc1ccccc1,6.32%
14,Cn1ncc2c(=O)[nH]c(CN3CCc4sccc4C3)nc21,13.3%
15,Cn1cc(CN2CCCC(CCc3ccc(F)c(F)c3)C2)cn1 (stereo not drawn),38.6%
16,Cc1cnc(N2Cc3cnn(Cc4ccc(F)cc4)c3C2)nc1N(C)C,77.6%
17,CC(C)c1cccc(S(=O)(=O)NCCCN2CCC(O)CC2)c1,62.3%
18,Cc1ccc(C(=O)N2C[C@@H]3CCN(c4cccnc4)C[C@@H]3C2)cn1,19.4%
19,COc1ccc2c(c1)OCC(Cc1cnccc1N)C2 (stereo not drawn),29%
20,CCS(=O)(=O)N1CCc2ncnc(OC)c2CC1,79.2%
21,CCC(C)C(=O)N(C)Cc1cc(F)ccc1N1CCC(OC)CC1 (stereo not drawn),33.7%
22,Cc1nc(CC(=O)N2CCC(c3ccn4nccc4n3)CC2)cs1,23.9%
23,CC(=O)N1CCCN(Cc2cc(F)cc(Br)c2)CC1,33.4%
24,CN(CCCOc1ccccc1Cl)C(=O)CN1C[C@H]2CC[C@@H](CC1=O)N2,17%
25,Cc1cnc(N2CCC3(CC2)CC(N(C)Cc2ccncc2)C3)nc1,49.1%
26,Fc1ccccc1-c1nc(CNCCn2cccn2)cs1,-58.7%
